Experiment in all cases: DAPPL (digital affinity profiling via proximity ligation, sequencing); 10 mM Tris-HCl pH 7.5, 50 mM NaCl, 1 mM DTT, 4% glycerol, room temperature, 30 min; GST-TFs on glutathione beads, 16-mer random dsDNA library, 0.1% formaldehyde crosslink after washing; high values mean tight binding
Holding throughout (conditions): protein: recombinant; tags: N-terminal GST; dsDNA, one strand shown

For one test, the target named is T1, ERF (Homo sapiens, UniProt P50548 1-548).
T1 sequence: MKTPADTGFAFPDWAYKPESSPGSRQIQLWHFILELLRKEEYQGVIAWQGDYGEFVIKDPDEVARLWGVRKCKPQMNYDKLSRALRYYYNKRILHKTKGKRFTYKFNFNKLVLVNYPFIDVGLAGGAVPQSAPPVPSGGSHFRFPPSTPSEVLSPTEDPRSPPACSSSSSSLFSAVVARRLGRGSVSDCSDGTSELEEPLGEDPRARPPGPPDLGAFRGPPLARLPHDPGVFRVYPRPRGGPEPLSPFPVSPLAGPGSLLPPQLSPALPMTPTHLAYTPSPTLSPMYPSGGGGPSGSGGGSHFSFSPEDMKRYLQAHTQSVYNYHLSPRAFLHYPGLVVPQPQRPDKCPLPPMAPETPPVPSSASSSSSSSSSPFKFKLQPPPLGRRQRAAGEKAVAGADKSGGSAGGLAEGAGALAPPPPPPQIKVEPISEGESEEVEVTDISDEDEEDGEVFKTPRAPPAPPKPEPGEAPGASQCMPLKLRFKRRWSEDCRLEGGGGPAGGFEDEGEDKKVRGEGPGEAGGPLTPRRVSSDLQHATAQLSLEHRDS
In short, it runs like this:
(§1)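 Binding signal is given per hexamer as its read frequency for a factor divided by its frequency in the tag-only sample. GST-fused human transcription factors were expressed in yeast, captured on glutathione beads, barcoded with DNA and pooled with that sample, then incubated with 200 nmole of a 16-mer random double-stranded DNA library in Tris/NaCl/DTT/glycerol buffer for 30 min at room temperature. The pools were then washed, crosslinked, proximity-ligated, amplified by PCR and sequenced on an Illumina NextSeq500.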

A further test addresses T2, ETV3L (Homo sapiens, UniProt Q6ZN32 1-361).
T2 sequence: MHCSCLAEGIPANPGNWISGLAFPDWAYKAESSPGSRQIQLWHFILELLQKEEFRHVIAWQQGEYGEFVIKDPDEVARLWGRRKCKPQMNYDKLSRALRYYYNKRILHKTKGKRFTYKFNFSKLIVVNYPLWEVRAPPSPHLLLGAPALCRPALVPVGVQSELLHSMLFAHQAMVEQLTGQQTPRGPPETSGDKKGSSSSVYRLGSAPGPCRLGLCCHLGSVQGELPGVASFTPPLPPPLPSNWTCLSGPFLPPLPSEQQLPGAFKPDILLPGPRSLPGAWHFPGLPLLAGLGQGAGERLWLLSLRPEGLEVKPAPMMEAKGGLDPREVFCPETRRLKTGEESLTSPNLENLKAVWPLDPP
The gist of the method: as §1

For a further test, the target named is T3, ETS2 (Homo sapiens, UniProt P15036 1-469).
T3 sequence: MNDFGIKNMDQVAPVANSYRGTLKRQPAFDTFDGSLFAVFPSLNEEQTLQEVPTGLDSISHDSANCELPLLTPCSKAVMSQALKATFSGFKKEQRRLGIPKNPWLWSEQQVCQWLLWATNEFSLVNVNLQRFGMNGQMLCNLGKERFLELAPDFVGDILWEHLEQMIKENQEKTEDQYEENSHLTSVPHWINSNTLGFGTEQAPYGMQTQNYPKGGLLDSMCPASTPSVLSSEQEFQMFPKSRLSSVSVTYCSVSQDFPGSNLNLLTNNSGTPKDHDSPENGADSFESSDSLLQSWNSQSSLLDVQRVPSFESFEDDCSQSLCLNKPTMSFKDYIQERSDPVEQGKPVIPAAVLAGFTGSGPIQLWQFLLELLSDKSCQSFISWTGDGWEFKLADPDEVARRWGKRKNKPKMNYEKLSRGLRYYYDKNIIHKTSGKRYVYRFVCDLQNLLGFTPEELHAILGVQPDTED
The gist of the method: as §1

Another test concerns the target T4, SPDEF (Homo sapiens, UniProt O95238 1-335).
T4 sequence: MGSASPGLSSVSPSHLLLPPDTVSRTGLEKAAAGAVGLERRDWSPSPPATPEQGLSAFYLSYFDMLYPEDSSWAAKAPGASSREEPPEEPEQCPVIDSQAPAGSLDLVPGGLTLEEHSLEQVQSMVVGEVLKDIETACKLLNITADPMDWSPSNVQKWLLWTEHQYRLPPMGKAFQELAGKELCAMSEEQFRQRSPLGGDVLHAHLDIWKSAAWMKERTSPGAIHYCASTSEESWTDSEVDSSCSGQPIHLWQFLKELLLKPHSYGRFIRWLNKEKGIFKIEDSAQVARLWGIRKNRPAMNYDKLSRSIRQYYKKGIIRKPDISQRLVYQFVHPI
The gist of the method:
as §1

In the next test the target is T5, ETV7 (Homo sapiens, UniProt Q9Y603 1-341).
T5 sequence: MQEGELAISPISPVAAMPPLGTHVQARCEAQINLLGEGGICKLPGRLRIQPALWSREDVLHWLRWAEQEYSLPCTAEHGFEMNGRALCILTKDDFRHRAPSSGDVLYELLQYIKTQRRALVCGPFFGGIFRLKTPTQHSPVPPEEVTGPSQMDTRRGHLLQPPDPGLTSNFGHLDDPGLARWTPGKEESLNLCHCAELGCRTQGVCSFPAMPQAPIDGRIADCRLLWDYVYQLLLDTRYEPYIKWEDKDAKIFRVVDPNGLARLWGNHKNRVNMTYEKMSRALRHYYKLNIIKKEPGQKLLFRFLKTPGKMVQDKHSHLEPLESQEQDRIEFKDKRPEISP
The gist of the method:
as §1

A further test concerns the target T6, ELF5 (Homo sapiens, UniProt Q9UKW6-2 1-255).
T6 sequence: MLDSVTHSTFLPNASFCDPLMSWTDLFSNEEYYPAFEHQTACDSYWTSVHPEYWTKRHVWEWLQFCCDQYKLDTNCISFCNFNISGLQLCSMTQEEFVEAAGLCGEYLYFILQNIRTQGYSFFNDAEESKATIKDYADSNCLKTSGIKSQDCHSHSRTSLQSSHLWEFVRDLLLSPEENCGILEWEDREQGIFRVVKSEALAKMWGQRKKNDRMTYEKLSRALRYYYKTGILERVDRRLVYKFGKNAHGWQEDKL
The gist of the method: as §1

The target of another test is T7, ETV3 (Homo sapiens, UniProt P41162-2 1-143).
T7 sequence: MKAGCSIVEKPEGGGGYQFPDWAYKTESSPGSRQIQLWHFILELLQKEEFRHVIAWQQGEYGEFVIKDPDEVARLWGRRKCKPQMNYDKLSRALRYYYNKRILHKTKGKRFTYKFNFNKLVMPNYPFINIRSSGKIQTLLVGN
The gist of the method:
as §1

A further test has as its target ETV6 (Homo sapiens, UniProt P41212 1-452). In short, it runs like this:
as §1

Sequence of ETV6 (P41212 whole entry): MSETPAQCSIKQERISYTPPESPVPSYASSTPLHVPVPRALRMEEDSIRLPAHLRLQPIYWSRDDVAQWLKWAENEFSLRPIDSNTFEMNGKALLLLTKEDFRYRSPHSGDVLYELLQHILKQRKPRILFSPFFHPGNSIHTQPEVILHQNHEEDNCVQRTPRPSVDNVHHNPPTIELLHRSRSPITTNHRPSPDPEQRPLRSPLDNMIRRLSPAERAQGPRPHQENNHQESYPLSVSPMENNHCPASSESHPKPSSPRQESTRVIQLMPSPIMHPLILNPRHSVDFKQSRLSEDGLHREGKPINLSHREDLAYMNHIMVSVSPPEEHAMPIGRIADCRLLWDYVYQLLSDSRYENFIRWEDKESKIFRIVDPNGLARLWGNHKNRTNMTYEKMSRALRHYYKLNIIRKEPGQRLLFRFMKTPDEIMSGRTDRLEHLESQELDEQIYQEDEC

For TTCCAT, the binding signal with ERF is 1.24 fold enrichment (6-mer frequency, TF over GST control); with ETV3L, 1.29 fold enrichment (6-mer frequency, TF over GST control); in the test with ETS2 it was 1.25 fold enrichment (6-mer frequency, TF over GST control); in the test with SPDEF, 1.2 fold enrichment (6-mer frequency, TF over GST control); with ETV7, 1.27 fold enrichment (6-mer frequency, TF over GST control); in the test with ELF5, 1.26 fold enrichment (6-mer frequency, TF over GST control). Also, the binding signal in the test with ETV3 is 1.32 fold enrichment (6-mer frequency, TF over GST control); with ETV6, 1.4 fold enrichment (6-mer frequency, TF over GST control).
With TTTTGT, the binding signal with ERF is 1.33 fold enrichment (6-mer frequency, TF over GST control); with ETV3L it was 1.34 fold enrichment (6-mer frequency, TF over GST control); with ETS2, 1.29 fold enrichment (6-mer frequency, TF over GST control); in the test with SPDEF, 1.35 fold enrichment (6-mer frequency, TF over GST control); with ETV7 it was 1.22 fold enrichment (6-mer frequency, TF over GST control); with ELF5 it was 1.33 fold enrichment (6-mer frequency, TF over GST control). For the same sequence, the binding signal with ETV3 is 1.34 fold enrichment (6-mer frequency, TF over GST control); in the test with ETV6 it was 1.24 fold enrichment (6-mer frequency, TF over GST control).
For AATGCT, the binding signal in the test with ERF is 1.16 fold enrichment (6-mer frequency, TF over GST control); with ETV3L it was 1.15 fold enrichment (6-mer frequency, TF over GST control); with ETS2 it was 1.2 fold enrichment (6-mer frequency, TF over GST control); with SPDEF it was 1.11 fold enrichment (6-mer frequency, TF over GST control); in the test with ETV7, 1.1 fold enrichment (6-mer frequency, TF over GST control); with ELF5, 1.24 fold enrichment (6-mer frequency, TF over GST control). Also, the binding signal was 1.14 fold enrichment (6-mer frequency, TF over GST control) with ETV3 and 1.32 fold enrichment (6-mer frequency, TF over GST control) in the test with ETV6.
In the case of TATTCT, the binding signal was 1.22 fold enrichment (6-mer frequency, TF over GST control) with ERF; 1.35 fold enrichment (6-mer frequency, TF over GST control) with ETV3L; 1.36 fold enrichment (6-mer frequency, TF over GST control) with ETS2; 1.34 fold enrichment (6-mer frequency, TF over GST control) in the test with SPDEF; 1.42 fold enrichment (6-mer frequency, TF over GST control) in the test with ETV7; 1.32 fold enrichment (6-mer frequency, TF over GST control) with ELF5. Moreover, the binding signal was 1.31 fold enrichment (6-mer frequency, TF over GST control) with ETV3 and 1.4 fold enrichment (6-mer frequency, TF over GST control) with ETV6.
As for CGAACC, the binding signal with ERF is 1.12 fold enrichment (6-mer frequency, TF over GST control); in the test with ETV3L, 1.15 fold enrichment (6-mer frequency, TF over GST control); in the test with ETS2, 1.14 fold enrichment (6-mer frequency, TF over GST control); in the test with SPDEF it was 1.23 fold enrichment (6-mer frequency, TF over GST control); with ETV7, 1.11 fold enrichment (6-mer frequency, TF over GST control); in the test with ELF5, 1.09 fold enrichment (6-mer frequency, TF over GST control). In addition, the binding signal in the test with ETV3 was 1.07 fold enrichment (6-mer frequency, TF over GST control); with ETV6, 1.1 fold enrichment (6-mer frequency, TF over GST control).
As to TCCCAC, the binding signal in the test with ERF is 1.5 fold enrichment (6-mer frequency, TF over GST control); in the test with ETV3L it was 1.31 fold enrichment (6-mer frequency, TF over GST control); in the test with ETS2 it was 1.23 fold enrichment (6-mer frequency, TF over GST control); with SPDEF it was 1.33 fold enrichment (6-mer frequency, TF over GST control); in the test with ETV7 it was 1.41 fold enrichment (6-mer frequency, TF over GST control); in the test with ELF5 it was 1.47 fold enrichment (6-mer frequency, TF over GST control). Moreover, the binding signal in the test with ETV3 is 1.24 fold enrichment (6-mer frequency, TF over GST control); with ETV6, 1.4 fold enrichment (6-mer frequency, TF over GST control).
As to CTTAGC, the binding signal with ERF is 1.25 fold enrichment (6-mer frequency, TF over GST control); with ETV3L it was 1.23 fold enrichment (6-mer frequency, TF over GST control); with ETS2, 1.18 fold enrichment (6-mer frequency, TF over GST control); in the test with SPDEF it was 1.15 fold enrichment (6-mer frequency, TF over GST control); in the test with ETV7, 1.16 fold enrichment (6-mer frequency, TF over GST control); in the test with ELF5, 1.16 fold enrichment (6-mer frequency, TF over GST control). Moreover, the binding signal with ETV3 was 1.22 fold enrichment (6-mer frequency, TF over GST control); with ETV6, 1.2 fold enrichment (6-mer frequency, TF over GST control).
